# Reference: PubChem BioAssay (NCI)
# The panel holds about 83,000 compounds, 20% with a hit somewhere; the sample as a whole holds those more often.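 Interpretation: 100, growth as untreated; towards 0, rising growth inhibition; 0, no net growth; 0 to -100, cell death. Compounds scoring below 10 were considered active.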 The source made the active and inactive calls.
# System: HCT-116 colon
# Assay: NCI-60 one-dose screen, 48 h (100 = growth as untreated, 0 = no growth, -100 = all killed)
# Settings: 10 µM unless noted
row,Structure (SMILES),growth
1,Fc1cccc(CNc2nc(SCCN3CCOCC3)nc3c2cnn3CC(Cl)c2ccc(Br)cc2)c1 (centres undefined),18.4% (inactive)
2,O=C(Nc1nc2ccc([N+](=O)[O-])cc2s1)Nc1ccc(Cl)cc1Cl,22.5% (inactive)
3,Nc1nnc(CS(=O)(=O)c2ccccc2)s1,107% (inactive)
4,CCCCCCCCc1ccc(C(=O)Nc2ccc(C)cc2C(=O)O)cc1,75.5% (inactive)
5,COc1ccc2c(c1)c(-c1cc(N)n3nc(-c4c[nH]c5ccccc45)cc3n1)cn2C,-85.9% (active)
6,Clc1ccc(CNc2nc(SCCN3CCOCC3)nc3c2cnn3CC(Cl)c2ccc(Br)cc2)cc1 (centres undefined),22.7% (inactive)
7,CCC(=O)c1cc(C(=O)OC)c2ccc3c4ccccc4ccc3n12,35% (inactive)
8,Nc1cc(-c2c[nH]c3ccc(Cl)cc23)nc2cc(-c3c[nH]c4ccccc34)nn12,-83.9% (active)
9,CCCCNc1ccc2c3c(cccc13)C(=O)N(NCC(O)COc1ccc3c(C)cc(=O)oc3c1)C2=O (centres undefined),91.9% (inactive)
10,O=C(OCCOCCO)N(c1cccc(Br)c1)c1nc(SCCN2CCOCC2)nc2c1cnn2CC(Cl)c1ccc(Br)cc1 (centres undefined),10.8% (inactive)
11,CCN1C(=O)N(CC)C2NNC(Sc3c(C(=O)O)c4ccccc4n(CC(C)C)c3=O)=NC21 (centres undefined),9.94% (active)
12,CCN1C(=O)N(CC)C2NNC(Sc3c(C(=O)O)c4ccccc4n(CCC(C)C)c3=O)=NC21 (centres undefined),3.95% (active)
13,COc1ccc(C(=O)c2cc(C(C)=O)c3c(C)cc(C)cn23)cc1,19.6% (inactive)
14,O=C(N/N=C/c1ccc(Cl)cc1)c1ccc(OCc2nc3ccc(Cl)cc3[nH]2)cc1,22.7% (inactive)
15,COC(=O)c1cc(C(=O)C(Br)Br)n2c1ccc1c3ccccc3ccc12,49.6% (inactive)
16,O=C(Nc1nc2ccccc2s1)Nc1ccccc1Cl,79.7% (inactive)
17,Oc1ccc(Cl)c(Nc2ncnc3c2cnn3CC(Cl)c2ccc(Br)cc2)c1 (centres undefined),40.8% (inactive)
18,ClC(Cn1ncc2c(Nc3cccc(Br)c3)nc(SCCN3CCOCC3)nc21)c1ccc(Br)cc1 (centres undefined),6.22% (active)
19,Nc1cc(-c2c[nH]c3ccc(F)cc23)nc2cc(-c3c[nH]c4ccccc34)nn12,-41.8% (active)

row,Structure (SMILES),growth
1,O=C1Nc2cc(-c3ccc(NS(=O)(=O)c4ccc(F)c(Cl)c4)cc3)ccc2/C1=C/c1ccc[nH]1,12% (inactive)
2,O=C1CCC(N2C(=O)c3cccc(NCCOCCOCCOCCC(=O)NCCCC(=O)NC(c4ccc5c(c4)OCO5)c4cc(Cl)c5cccnc5c4O)c3C2=O)C(=O)C1 (centres undefined),28.3% (inactive)
3,Cn1cc(-c2cc3nc(-c4c[nH]c5ccccc45)cc(N)n3n2)c2ccccc21,-74.2% (active)
4,CN1C(=O)C(O)(CC(=O)c2cc3ccccc3oc2=O)c2ccccc21 (centres undefined),92.7% (inactive)
5,COc1ccc(Nc2nnc(-c3c[nH]c4ccccc34)o2)cc1,92.4% (inactive)
6,Cc1cccc(C)c1Nc1nnc(-c2c[nH]c3ccccc23)o1,100% (inactive)
7,Cc1ccc(O)cc1Nc1nc(SCCN2CCOCC2)nc2c1cnn2CC(Cl)c1ccc(Br)cc1 (centres undefined),2.84% (active)
8,Fc1ccccc1CNc1nc(SCCN2CCOCC2)nc2c1cnn2CC(Cl)c1ccc(Br)cc1 (centres undefined),26.1% (inactive)
9,COC(=O)c1cc(C(=O)CBr)n2c1ccc1c3ccccc3ccc12,35.6% (inactive)
10,Oc1ccc(F)c(Nc2nc(SCCN3CCOCC3)nc3c2cnn3CC(Cl)c2ccc(Br)cc2)c1 (centres undefined),14.9% (inactive)
11,COC(=O)c1c(C(=O)OC)c2ccc3c4ccccc4ccc3n2c1C(=O)C(C)Br (centres undefined),14% (inactive)
12,Cc1nn(-c2ccccc2)c2nc(C)n(C(=O)N/N=C/c3cccc([N+](=O)[O-])c3)c(=O)c12,87.5% (inactive)
13,COc1c2c(c(Br)c3c1C(CCc1ccccc1)N(C)CC3)OCO2 (centres undefined),11% (inactive)
14,COc1ccc2[nH]cc(-c3cc(N)n4nc(-c5c[nH]c6ccccc56)cc4n3)c2c1,-82.1% (active)
15,CC(C)(C)C(=O)C1CC(C#N)=C2C=Cc3c(ccc4ccccc34)N21 (centres undefined),93.1% (inactive)
16,Oc1ccc(Cl)c(Nc2nc(SCCN3CCOCC3)nc3c2cnn3CC(Cl)c2ccc(Br)cc2)c1 (centres undefined),13.8% (inactive)
17,Fc1ccc(F)c(CNc2nc(SCCN3CCOCC3)nc3c2cnn3CC(Cl)c2ccc(Br)cc2)c1 (centres undefined),16.8% (inactive)
18,CN1CCN(C(=O)Oc2cc3c(c4ccccc24)[C@H](CCl)CN3C(=O)c2cc3cc(OCCCN4CCC4)ccc3[nH]2)[C@H]2CSSC[C@H]21,6.44% (active)
19,Nc1nc(-c2ccccc2)c(N=Nc2ccc(Cl)cc2Cl)s1,-80.6% (active)

# System: HCC-2998 colon
# Assay: as above
# Settings: 10 µM unless noted
row,Structure (SMILES),growth
1,Fc1cccc(CNc2nc(SCCN3CCOCC3)nc3c2cnn3CC(Cl)c2ccc(Br)cc2)c1 (centres undefined),12.2% (inactive)
2,O=C(Nc1nc2ccc([N+](=O)[O-])cc2s1)Nc1ccc(Cl)cc1Cl,69.4% (inactive)
3,Nc1nnc(CS(=O)(=O)c2ccccc2)s1,103% (inactive)
4,CCCCCCCCc1ccc(C(=O)Nc2ccc(C)cc2C(=O)O)cc1,106% (inactive)
5,COc1ccc2c(c1)c(-c1cc(N)n3nc(-c4c[nH]c5ccccc45)cc3n1)cn2C,-80.6% (active)
6,Nc1cc(-c2c[nH]c3ccc(Cl)cc23)nc2cc(-c3c[nH]c4ccccc34)nn12,-81.2% (active)
7,O=C(OCCOCCO)N(c1cccc(Br)c1)c1nc(SCCN2CCOCC2)nc2c1cnn2CC(Cl)c1ccc(Br)cc1 (centres undefined),12% (inactive)
8,CCN1C(=O)N(CC)C2NNC(Sc3c(C(=O)O)c4ccccc4n(CC(C)C)c3=O)=NC21 (centres undefined),18.7% (inactive)
9,CCN1C(=O)N(CC)C2NNC(Sc3c(C(=O)O)c4ccccc4n(CCC(C)C)c3=O)=NC21 (centres undefined),3.88% (active)
10,COc1ccc(C(=O)c2cc(C(C)=O)c3c(C)cc(C)cn23)cc1,76.1% (inactive)
11,O=C(N/N=C/c1ccc(Cl)cc1)c1ccc(OCc2nc3ccc(Cl)cc3[nH]2)cc1,18.2% (inactive)
12,COC(=O)c1cc(C(=O)C(Br)Br)n2c1ccc1c3ccccc3ccc12,43.5% (inactive)
13,Oc1ccc(Cl)c(Nc2ncnc3c2cnn3CC(Cl)c2ccc(Br)cc2)c1 (centres undefined),98.3% (inactive)
14,ClC(Cn1ncc2c(Nc3cccc(Br)c3)nc(SCCN3CCOCC3)nc21)c1ccc(Br)cc1 (centres undefined),3.46% (active)
15,Nc1cc(-c2c[nH]c3ccc(F)cc23)nc2cc(-c3c[nH]c4ccccc34)nn12,-59.2% (active)
16,O=C1Nc2cc(-c3ccc(NS(=O)(=O)c4ccc(F)c(Cl)c4)cc3)ccc2/C1=C/c1ccc[nH]1,17.1% (inactive)
17,Cn1cc(-c2cc3nc(-c4c[nH]c5ccccc45)cc(N)n3n2)c2ccccc21,-78.2% (active)
18,Fc1ccccc1CNc1nc(SCCN2CCOCC2)nc2c1cnn2CC(Cl)c1ccc(Br)cc1 (centres undefined),21.4% (inactive)
19,COC(=O)c1cc(C(=O)CBr)n2c1ccc1c3ccccc3ccc12,62.5% (inactive)
20,Oc1ccc(F)c(Nc2nc(SCCN3CCOCC3)nc3c2cnn3CC(Cl)c2ccc(Br)cc2)c1 (centres undefined),15.8% (inactive)
21,COC(=O)c1c(C(=O)OC)c2ccc3c4ccccc4ccc3n2c1C(=O)C(C)Br (centres undefined),67.9% (inactive)
22,COc1c2c(c(Br)c3c1C(CCc1ccccc1)N(C)CC3)OCO2 (centres undefined),27.4% (inactive)
23,COc1ccc2[nH]cc(-c3cc(N)n4nc(-c5c[nH]c6ccccc56)cc4n3)c2c1,-76.2% (active)
24,CC(C)(C)C(=O)C1CC(C#N)=C2C=Cc3c(ccc4ccccc34)N21 (centres undefined),99.7% (inactive)
25,Oc1ccc(Cl)c(Nc2nc(SCCN3CCOCC3)nc3c2cnn3CC(Cl)c2ccc(Br)cc2)c1 (centres undefined),9.56% (active)
26,Fc1ccc(F)c(CNc2nc(SCCN3CCOCC3)nc3c2cnn3CC(Cl)c2ccc(Br)cc2)c1 (centres undefined),24.7% (inactive)
